Test results from publication PMC11006913.
Positions count from the first letter of the chain named.

How the values were obtained:
Test in all cases: PBM; 200 nM protein, PBS
Settings in all cases: dsDNA, one strand shown
[1] = biological target: T1, VENTX (Homo sapiens, UniProt O95231 78-163, R121Q)
T1 sequence: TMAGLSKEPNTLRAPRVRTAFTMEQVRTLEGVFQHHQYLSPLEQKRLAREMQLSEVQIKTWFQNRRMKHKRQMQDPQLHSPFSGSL

[2] = biological target: T2, VENTX (Homo sapiens, UniProt O95231 78-163)
T2 sequence: T1 sequence with Q44R

[3] = biological target: HOXA7 (Homo sapiens, UniProt P31268 116-202)
Chain of HOXA7 (Homo sapiens, UniProt P31268 116-202) (P31268 116-202): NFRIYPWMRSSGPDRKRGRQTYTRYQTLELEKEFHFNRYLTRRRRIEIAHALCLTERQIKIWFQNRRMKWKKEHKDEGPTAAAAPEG

[4] = biological target: T3, VENTX (Homo sapiens, UniProt O95231 78-163, Y115F)
T3 sequence: T1 sequence with Y38F, Q44R

[5] = biological target: HOXA2 (Homo sapiens, UniProt O43364 129-215, R185T)
Chain of HOXA2 (Homo sapiens, UniProt O43364 129-215, R185T) (O43364 129-215 R185T): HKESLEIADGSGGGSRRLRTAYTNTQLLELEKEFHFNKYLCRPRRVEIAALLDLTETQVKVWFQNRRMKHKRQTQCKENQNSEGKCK

[6] = biological target: ALX1 (Homo sapiens, UniProt Q15699 118-204, L144V)
Chain of ALX1 (Homo sapiens, UniProt Q15699 118-204, L144V) (Q15699 118-204 L144V): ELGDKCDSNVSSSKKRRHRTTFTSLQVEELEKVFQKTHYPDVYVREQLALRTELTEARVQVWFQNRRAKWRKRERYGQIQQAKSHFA

[7] = biological target: ALX3 (Homo sapiens, UniProt O95076 139-225, N203Q)
Chain of ALX3 (Homo sapiens, UniProt O95076 139-225, N203Q) (O95076 139-225 N203Q): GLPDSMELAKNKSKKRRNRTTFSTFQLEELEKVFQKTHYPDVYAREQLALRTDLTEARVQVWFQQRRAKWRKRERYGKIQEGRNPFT

[8] = biological target: PITX2 (Homo sapiens, UniProt Q99697 72-157)
[9] = biological target: HOXA2 (Homo sapiens, UniProt O43364 129-215, R185K)
Chain of HOXA2 (Homo sapiens, UniProt O43364 129-215, R185K) (O43364 129-215 R185K): as the sequence (O43364 129-215 R185T) above, with T57K counted along it

[10] = biological target: ALX1 (Homo sapiens, UniProt Q15699 118-204, L144R)
Chain of ALX1 (Homo sapiens, UniProt Q15699 118-204, L144R) (Q15699 118-204 L144R): as the sequence (Q15699 118-204 L144V) above, with V27R counted along it

[11] = biological target: ALX3 (Homo sapiens, UniProt O95076 139-225)
Chain of ALX3 (Homo sapiens, UniProt O95076 139-225) (O95076 139-225): as the sequence (O95076 139-225 N203Q) above, with Q65N counted along it

[12] = biological target: ALX3 (Homo sapiens, UniProt O95076 139-225, L168Q)
Chain of ALX3 (Homo sapiens, UniProt O95076 139-225, L168Q) (O95076 139-225 L168Q): as the sequence (O95076 139-225 N203Q) above, with L30Q, Q65N counted along it

[13] = biological target: ALX3 (Homo sapiens, UniProt O95076 139-225, L168V)
Chain of ALX3 (Homo sapiens, UniProt O95076 139-225, L168V) (O95076 139-225 L168V): as the sequence (O95076 139-225 N203Q) above, with L30V, Q65N counted along it

[14] = biological target: HOXA2 (Homo sapiens, UniProt O43364 129-215, Y150S)
Chain of HOXA2 (Homo sapiens, UniProt O43364 129-215, Y150S) (O43364 129-215 Y150S): as the sequence (O43364 129-215 R185T) above, with Y22S, T57R counted along it

[15] = biological target: HOXA7 (Homo sapiens, UniProt P31268 116-202, W177C)
Chain of HOXA7 (Homo sapiens, UniProt P31268 116-202, W177C) (P31268 116-202 W177C): as the sequence (P31268 116-202) above, with W62C counted along it

[16] = biological target: NKX3-2 (Homo sapiens, UniProt P78367 192-278, P234S)
Chain of NKX3-2 (Homo sapiens, UniProt P78367 192-278, P234S) (P78367 192-278 P234S): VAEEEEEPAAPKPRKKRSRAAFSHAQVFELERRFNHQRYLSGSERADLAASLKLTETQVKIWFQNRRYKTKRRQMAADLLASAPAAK

[17] = biological target: ALX1 (Homo sapiens, UniProt Q15699 118-204)
Chain of ALX1 (Homo sapiens, UniProt Q15699 118-204) (Q15699 118-204): as the sequence (Q15699 118-204 L144V) above, with V27L counted along it

[18] = biological target: ALX3 (Homo sapiens, UniProt O95076 139-225, N203S)
Chain of ALX3 (Homo sapiens, UniProt O95076 139-225, N203S) (O95076 139-225 N203S): as the sequence (O95076 139-225 N203Q) above, with Q65S counted along it

[19] = biological target: HOXA2 (Homo sapiens, UniProt O43364 129-215)
Chain of HOXA2 (Homo sapiens, UniProt O43364 129-215) (O43364 129-215): as the sequence (O43364 129-215 R185T) above, with T57R counted along it

[20] = biological target: NKX3-2 (Homo sapiens, UniProt P78367 192-278)
Chain of NKX3-2 (Homo sapiens, UniProt P78367 192-278) (P78367 192-278): as the sequence (P78367 192-278 P234S) above, with S43P counted along it

[21] = biological target: ALX4 (Homo sapiens, UniProt Q9H161 200-286)
Chain of ALX4 (Homo sapiens, UniProt Q9H161 200-286) (Q9H161 200-286): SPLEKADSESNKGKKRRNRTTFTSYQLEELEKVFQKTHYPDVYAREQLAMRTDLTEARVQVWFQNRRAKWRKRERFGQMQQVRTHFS

[22] = biological target: ALX4 (Homo sapiens, UniProt Q9H161 200-286, Q225E)
Chain of ALX4 (Homo sapiens, UniProt Q9H161 200-286, Q225E) (Q9H161 200-286 Q225E): as the sequence (Q9H161 200-286) above, with Q26E counted along it

[23] = biological target: T4, PAX4 (Homo sapiens, UniProt O43316 9-242, R200K)
T4 sequence: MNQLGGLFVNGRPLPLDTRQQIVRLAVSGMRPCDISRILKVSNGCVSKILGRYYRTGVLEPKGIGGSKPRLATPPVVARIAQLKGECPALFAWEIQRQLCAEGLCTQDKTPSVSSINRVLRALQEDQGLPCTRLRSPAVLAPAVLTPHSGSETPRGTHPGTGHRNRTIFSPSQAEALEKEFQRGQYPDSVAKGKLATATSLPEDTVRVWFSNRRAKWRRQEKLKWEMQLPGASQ

[24] = biological target: T5, PAX4 (Homo sapiens, UniProt O43316 9-242)
T5 sequence: T4 sequence with K192R

[25] = biological target: MSX2 (Homo sapiens, UniProt P35548 130-214, R199I)
Chain of MSX2 (Homo sapiens, UniProt P35548 130-214, R199I) (P35548 130-214 R199I): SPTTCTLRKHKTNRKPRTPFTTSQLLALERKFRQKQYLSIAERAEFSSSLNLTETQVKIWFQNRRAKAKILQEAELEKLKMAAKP

[26] = biological target: T6, PAX4 (Homo sapiens, UniProt O43316 9-242, R200Q)
T6 sequence: T4 sequence with K192Q

[27] = biological target: T7, PAX4 (Homo sapiens, UniProt O43316 9-242, F177V)
T7 sequence: T4 sequence with F169V, K192R

[28] = biological target: MSX2 (Homo sapiens, UniProt P35548 130-214)
Chain of MSX2 (Homo sapiens, UniProt P35548 130-214) (P35548 130-214): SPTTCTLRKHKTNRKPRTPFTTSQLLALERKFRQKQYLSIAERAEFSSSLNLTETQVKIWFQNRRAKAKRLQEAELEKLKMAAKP

[29] = biological target: T8, PAX4 (Homo sapiens, UniProt O43316 9-242, F177Y)
T8 sequence: T4 sequence with F169Y, K192R

[30] = biological target: MSX2 (Homo sapiens, UniProt P35548 130-214, F161Y)
Chain of MSX2 (Homo sapiens, UniProt P35548 130-214, F161Y) (P35548 130-214 F161Y): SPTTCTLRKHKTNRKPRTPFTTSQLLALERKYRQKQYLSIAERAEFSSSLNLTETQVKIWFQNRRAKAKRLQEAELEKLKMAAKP

[31] = biological target: T9, PAX4 (Homo sapiens, UniProt O43316 9-242, R227W)
T9 sequence: T4 sequence with K192R, R219W

[32] = biological target: HOXC10 (Homo sapiens, UniProt Q9NYD6 254-340)
Chain of HOXC10 (Homo sapiens, UniProt Q9NYD6 254-340) (Q9NYD6 254-340): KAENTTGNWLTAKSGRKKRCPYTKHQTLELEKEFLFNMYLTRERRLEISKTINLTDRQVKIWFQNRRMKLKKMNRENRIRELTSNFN

[33] = biological target: HOXC10 (Homo sapiens, UniProt Q9NYD6 254-340, K271E)
Chain of HOXC10 (Homo sapiens, UniProt Q9NYD6 254-340, K271E) (Q9NYD6 254-340 K271E): as the sequence (Q9NYD6 254-340) above, with K18E counted along it

[34] = biological target: VAX1 (Homo sapiens, UniProt Q5SQQ9 86-172)
Chain of VAX1 (Homo sapiens, UniProt Q5SQQ9 86-172) (Q5SQQ9 86-172): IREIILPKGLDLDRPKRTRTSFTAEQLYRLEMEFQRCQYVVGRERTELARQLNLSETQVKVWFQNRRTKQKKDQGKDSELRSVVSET

[35] = biological target: VAX1 (Homo sapiens, UniProt Q5SQQ9 86-172, T142I)
Chain of VAX1 (Homo sapiens, UniProt Q5SQQ9 86-172, T142I) (Q5SQQ9 86-172 T142I): as the sequence (Q5SQQ9 86-172) above, with T57I counted along it

[36] = biological target: VAX1 (Homo sapiens, UniProt Q5SQQ9 86-172, K157R)
Chain of VAX1 (Homo sapiens, UniProt Q5SQQ9 86-172, K157R) (Q5SQQ9 86-172 K157R): as the sequence (Q5SQQ9 86-172) above, with K72R counted along it

CGGCCCCC
binding signal [1]: 8.06 upbm affinity estimate (log intensity, higher = more binding, comparable within an allelic series) | binding signal [2]: 8.05 upbm affinity estimate (log intensity, higher = more binding, comparable within an allelic series) | binding signal [3]: 8.26 upbm affinity estimate (log intensity, higher = more binding, comparable within an allelic series) | binding signal [4]: 8.12 upbm affinity estimate (log intensity, higher = more binding, comparable within an allelic series) | binding signal [5]: 7.13 upbm affinity estimate (log intensity, higher = more binding, comparable within an allelic series) | binding signal [6]: 6.51 upbm affinity estimate (log intensity, higher = more binding, comparable within an allelic series) | binding signal [7]: 7.78 upbm affinity estimate (log intensity, higher = more binding, comparable within an allelic series) | binding signal [8]: 7.78 upbm affinity estimate (log intensity, higher = more binding, comparable within an allelic series) | binding signal [9]: 9.86 upbm affinity estimate (log intensity, higher = more binding, comparable within an allelic series) | binding signal [10]: 6.5 upbm affinity estimate (log intensity, higher = more binding, comparable within an allelic series) | binding signal [11]: 7.73 upbm affinity estimate (log intensity, higher = more binding, comparable within an allelic series) | binding signal [12]: 7.68 upbm affinity estimate (log intensity, higher = more binding, comparable within an allelic series) | binding signal [13]: 7.67 upbm affinity estimate (log intensity, higher = more binding, comparable within an allelic series) | binding signal [14]: 10.3 upbm affinity estimate (log intensity, higher = more binding, comparable within an allelic series) | binding signal [15]: 8.35 upbm affinity estimate (log intensity, higher = more binding, comparable within an allelic series) | binding signal [16]: 10.4 upbm affinity estimate (log intensity, higher = more binding, comparable within an allelic series) | binding signal [17]: 6.49 upbm affinity estimate (log intensity, higher = more binding, comparable within an allelic series) | binding signal [18]: 7.76 upbm affinity estimate (log intensity, higher = more binding, comparable within an allelic series) | binding signal [19]: 7.15 upbm affinity estimate (log intensity, higher = more binding, comparable within an allelic series) | binding signal [20]: 10.4 upbm affinity estimate (log intensity, higher = more binding, comparable within an allelic series)

CCCAGAGG
binding signal [1]: 7.95 upbm affinity estimate (log intensity, higher = more binding, comparable within an allelic series) | binding signal [2]: 7.77 upbm affinity estimate (log intensity, higher = more binding, comparable within an allelic series) | binding signal [21]: 8.01 upbm affinity estimate (log intensity, higher = more binding, comparable within an allelic series) | binding signal [4]: 7.81 upbm affinity estimate (log intensity, higher = more binding, comparable within an allelic series) | binding signal [22]: 8 upbm affinity estimate (log intensity, higher = more binding, comparable within an allelic series) | binding signal [5]: 7.09 upbm affinity estimate (log intensity, higher = more binding, comparable within an allelic series) | binding signal [7]: 7.67 upbm affinity estimate (log intensity, higher = more binding, comparable within an allelic series) | binding signal [9]: 10.2 upbm affinity estimate (log intensity, higher = more binding, comparable within an allelic series) | binding signal [11]: 7.71 upbm affinity estimate (log intensity, higher = more binding, comparable within an allelic series) | binding signal [12]: 7.65 upbm affinity estimate (log intensity, higher = more binding, comparable within an allelic series) | binding signal [13]: 7.63 upbm affinity estimate (log intensity, higher = more binding, comparable within an allelic series) | binding signal [14]: 10.3 upbm affinity estimate (log intensity, higher = more binding, comparable within an allelic series) | binding signal [18]: 7.62 upbm affinity estimate (log intensity, higher = more binding, comparable within an allelic series) | binding signal [19]: 7.15 upbm affinity estimate (log intensity, higher = more binding, comparable within an allelic series)

GAAGCCGC
binding signal [1]: 8.12 upbm affinity estimate (log intensity, higher = more binding, comparable within an allelic series) | binding signal [2]: 8.07 upbm affinity estimate (log intensity, higher = more binding, comparable within an allelic series) | binding signal [21]: 8.19 upbm affinity estimate (log intensity, higher = more binding, comparable within an allelic series) | binding signal [23]: 9.31 upbm affinity estimate (log intensity, higher = more binding, comparable within an allelic series) | binding signal [4]: 8.31 upbm affinity estimate (log intensity, higher = more binding, comparable within an allelic series) | binding signal [24]: 9.25 upbm affinity estimate (log intensity, higher = more binding, comparable within an allelic series) | binding signal [22]: 8.07 upbm affinity estimate (log intensity, higher = more binding, comparable within an allelic series) | binding signal [25]: 9.54 upbm affinity estimate (log intensity, higher = more binding, comparable within an allelic series) | binding signal [26]: 9.31 upbm affinity estimate (log intensity, higher = more binding, comparable within an allelic series) | binding signal [27]: 9.32 upbm affinity estimate (log intensity, higher = more binding, comparable within an allelic series) | binding signal [28]: 9.58 upbm affinity estimate (log intensity, higher = more binding, comparable within an allelic series) | binding signal [29]: 9.18 upbm affinity estimate (log intensity, higher = more binding, comparable within an allelic series) | binding signal [30]: 9.63 upbm affinity estimate (log intensity, higher = more binding, comparable within an allelic series) | binding signal [31]: 9.34 upbm affinity estimate (log intensity, higher = more binding, comparable within an allelic series)

CTACCCGC
binding signal [1]: 8.06 upbm affinity estimate (log intensity, higher = more binding, comparable within an allelic series) | binding signal [2]: 8.07 upbm affinity estimate (log intensity, higher = more binding, comparable within an allelic series) | binding signal [4]: 8.08 upbm affinity estimate (log intensity, higher = more binding, comparable within an allelic series)

ATTAGGTG
binding signal [1]: 10.8 upbm affinity estimate (log intensity, higher = more binding, comparable within an allelic series) | binding signal [2]: 11.2 upbm affinity estimate (log intensity, higher = more binding, comparable within an allelic series) | binding signal [3]: 10 upbm affinity estimate (log intensity, higher = more binding, comparable within an allelic series) | binding signal [4]: 10.5 upbm affinity estimate (log intensity, higher = more binding, comparable within an allelic series) | binding signal [15]: 8.8 upbm affinity estimate (log intensity, higher = more binding, comparable within an allelic series)

AACGATTA
binding signal [1]: 11.2 upbm affinity estimate (log intensity, higher = more binding, comparable within an allelic series) | binding signal [2]: 12.3 upbm affinity estimate (log intensity, higher = more binding, comparable within an allelic series) | binding signal [4]: 11.3 upbm affinity estimate (log intensity, higher = more binding, comparable within an allelic series)

GAGTTCCC
binding signal [1]: 8.1 upbm affinity estimate (log intensity, higher = more binding, comparable within an allelic series) | binding signal [2]: 8.23 upbm affinity estimate (log intensity, higher = more binding, comparable within an allelic series) | binding signal [32]: 9.93 upbm affinity estimate (log intensity, higher = more binding, comparable within an allelic series) | binding signal [4]: 8.22 upbm affinity estimate (log intensity, higher = more binding, comparable within an allelic series) | binding signal [33]: 10 upbm affinity estimate (log intensity, higher = more binding, comparable within an allelic series)

CATTAGAA
binding signal [1]: 10.5 upbm affinity estimate (log intensity, higher = more binding, comparable within an allelic series) | binding signal [2]: 11.1 upbm affinity estimate (log intensity, higher = more binding, comparable within an allelic series) | binding signal [4]: 10.4 upbm affinity estimate (log intensity, higher = more binding, comparable within an allelic series)

CGTCCAGC
binding signal [1]: 8.04 upbm affinity estimate (log intensity, higher = more binding, comparable within an allelic series) | binding signal [2]: 7.65 upbm affinity estimate (log intensity, higher = more binding, comparable within an allelic series) | binding signal [3]: 8.59 upbm affinity estimate (log intensity, higher = more binding, comparable within an allelic series) | binding signal [4]: 7.81 upbm affinity estimate (log intensity, higher = more binding, comparable within an allelic series) | binding signal [25]: 9.63 upbm affinity estimate (log intensity, higher = more binding, comparable within an allelic series) | binding signal [28]: 9.6 upbm affinity estimate (log intensity, higher = more binding, comparable within an allelic series) | binding signal [30]: 9.74 upbm affinity estimate (log intensity, higher = more binding, comparable within an allelic series) | binding signal [15]: 8.41 upbm affinity estimate (log intensity, higher = more binding, comparable within an allelic series)

CAGGGCCC
binding signal [1]: 8.07 upbm affinity estimate (log intensity, higher = more binding, comparable within an allelic series) | binding signal [2]: 8.08 upbm affinity estimate (log intensity, higher = more binding, comparable within an allelic series) | binding signal [3]: 8.32 upbm affinity estimate (log intensity, higher = more binding, comparable within an allelic series) | binding signal [4]: 7.87 upbm affinity estimate (log intensity, higher = more binding, comparable within an allelic series) | binding signal [34]: 7.03 upbm affinity estimate (log intensity, higher = more binding, comparable within an allelic series) | binding signal [35]: 7.1 upbm affinity estimate (log intensity, higher = more binding, comparable within an allelic series) | binding signal [15]: 8.37 upbm affinity estimate (log intensity, higher = more binding, comparable within an allelic series) | binding signal [36]: 6.99 upbm affinity estimate (log intensity, higher = more binding, comparable within an allelic series)

CGCATGCG
binding signal [1]: 8.34 upbm affinity estimate (log intensity, higher = more binding, comparable within an allelic series) | binding signal [2]: 8.73 upbm affinity estimate (log intensity, higher = more binding, comparable within an allelic series) | binding signal [4]: 8.4 upbm affinity estimate (log intensity, higher = more binding, comparable within an allelic series)

ACCACGCC
binding signal [1]: 7.95 upbm affinity estimate (log intensity, higher = more binding, comparable within an allelic series) | binding signal [2]: 8.09 upbm affinity estimate (log intensity, higher = more binding, comparable within an allelic series) | binding signal [4]: 7.97 upbm affinity estimate (log intensity, higher = more binding, comparable within an allelic series)
